This is an account of results in PubChem BioAssay (NCATS).

In test [1] the target is Lysosomal acid glucosylceramidase (Homo sapiens) (UniProt P04062). The experiment in a line: Glucocerebrosidase-p2 (AID 348; in the data active = potency below about 10 µM; note: potency is the fitted concentration of half-maximal effect). The settings on record: purified GBA, blue fluorogenic substrate, 40 min. The method in brief:
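Compounds titrated from 0.6 nM upwards against 0.2 nM enzyme in pH 5.9 citric acid/KH2PO4, taurocholate, tween-20; blue fluorogenic substrate 80 uM, 40 min room temperature, stopped and read Ex 365/Em 440 for AC50.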

Test [2] in a line: AP1 Signaling Pathway (AID 357). Note: % is set by controls: 0 for no effect and ±100 for the full control effect. The settings on record: ME-180 AP-1-bla reporter, EGF-induced, beta-lactamase ratio, 5 h; at 7.69 µM (top of the series) unless noted. A digest of the protocol:
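ME-180 cells with beta-lactamase reporter under AP-1 response element, stimulated with EC50 EGF; compounds tested in titration series, 5 h at 37 °C. CCF4 substrate added 2.5 h at room temperature; 460/530 nm emission ratio gave %activity and AC50.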

In test [3] the target is Cytochrome P450 1A2 (Homo sapiens) (UniProt P05177). The experiment in a line: p450-cyp1a2 (AID 410; calls by dose curve; note: potency is the fitted concentration of half-maximal effect;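 for activity change, negative = inhibition: -100% = full effect of reference inhibitor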). The settings on record: recombinant CYP1A2, luciferin-ME demethylation, luminescence; series mostly up to 11.4 µM. A digest of the protocol:
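Inhibition was calculated relative to 57 uM furafylline (full inhibition). The reaction used human CYP1A2 at 20nM with Luciferin-ME at its Km, 100uM, driven by an NADPH-regenerating system for 60 min at room temperature.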

Test [4] can be described thus: NFAT Signaling Pathway (AID 444).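 Note: carbachol stimulus at about its EC50 of 1 µM final; % is set by controls: 0 for no effect and ±100 for the full control effect.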 The settings on record: Jurkat NFAT-bla M1, carbachol, beta-lactamase ratio, 5 h; at 7.69 µM (top of the series) unless noted. The method in brief:
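Jurkat cells with NFAT-driven β-lactamase reporter and co-expressed M1 receptor, stimulated with carbachol (final 1 uM, ~EC50), compound titration, 5 h at 37 °C. CCF4 loaded 1 h at RT; 460/530 nm ratio gave %activity and AC50.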

Test [5] addresses Glucocorticoid receptor (Homo sapiens) (UniProt P04150). As to the kind of experiment: GR-GFP Redistribution (AID 450;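 active = compounds whose dose series gives a full or clear partial fitted curve of increased nuclear translocation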; note: potency is the fitted concentration of half-maximal effect). The settings on record: U2OS GR-GFP nuclear translocation, laser cytometry, 2 h.
Test [6] shares this target. The experiment in a line: GR-EFC Redistribution (AID 451; calls by dose curve; note: potency is the fitted concentration of half-maximal effect). The settings on record: CHO-K1 GR-EFC translocation, beta-gal luminescence, 2 h. A digest of the protocol: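 CHO-K1 cells expressing nuclear EA and GR-ED fragments of b-gal; compounds titrated up to 46 uM final, 2 h at 37 C. GR nuclear translocation read as complemented b-gal luminescence after 1 h RT detection.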

Test [7] addresses Mitogen-activated protein kinase 10 (Mus musculus) (UniProt Q61831). The experiment in a line: JNK3 AlphaScreen Assay (AID 530).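 Note: kinase came from lysate of stimulated human HepG2 cells; signal reports phosphorylation of biotinylated GST-cJun 1-79 at Ser73 with 10 µM ATP; % is set by controls: 0 for no effect and ±100 for the full control effect.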 Conditions: JNK3 lysate, c-Jun phosphorylation; series mostly up to 11.4 µM. The method in brief:
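qHTS format: compounds tested as titrations against IL-1beta/TNF-alpha-activated HepG2 lysate JNK3 with biotin-GST-cJun substrate and 10 uM ATP at room temperature. Loss of anti-phospho-cJun AlphaScreen signal indicates inhibition.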

The target of test [8] is 3',5'-cyclic-AMP phosphodiesterase 4B (Homo sapiens) (UniProt Q07343). As to the kind of experiment: qHTS Assay for Inhibitors of PDE-IV (AID 607; active = well fitted activation curve with a large enough effect in the main read-out, with a control signal flat, not every such curve was filed as active; note: % of control where 0% means no effect). The settings on record: HEK293 ACTOne CNG channel cells, membrane potential fluorescence; series mostly up to 22.9 µM. The method in brief: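 The readout is membrane depolarisation from a cAMP-sensing CNG channel, detected with a potential dye at ex 535/em 590. Cells were HEK293-derived (endogenous PDE-IV) at 1000 cells/well, titrated up to 22.9 uM final.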
Sequence of 3',5'-cyclic-AMP phosphodiesterase 4B (Homo sapiens) (Q07343 whole entry, looked up): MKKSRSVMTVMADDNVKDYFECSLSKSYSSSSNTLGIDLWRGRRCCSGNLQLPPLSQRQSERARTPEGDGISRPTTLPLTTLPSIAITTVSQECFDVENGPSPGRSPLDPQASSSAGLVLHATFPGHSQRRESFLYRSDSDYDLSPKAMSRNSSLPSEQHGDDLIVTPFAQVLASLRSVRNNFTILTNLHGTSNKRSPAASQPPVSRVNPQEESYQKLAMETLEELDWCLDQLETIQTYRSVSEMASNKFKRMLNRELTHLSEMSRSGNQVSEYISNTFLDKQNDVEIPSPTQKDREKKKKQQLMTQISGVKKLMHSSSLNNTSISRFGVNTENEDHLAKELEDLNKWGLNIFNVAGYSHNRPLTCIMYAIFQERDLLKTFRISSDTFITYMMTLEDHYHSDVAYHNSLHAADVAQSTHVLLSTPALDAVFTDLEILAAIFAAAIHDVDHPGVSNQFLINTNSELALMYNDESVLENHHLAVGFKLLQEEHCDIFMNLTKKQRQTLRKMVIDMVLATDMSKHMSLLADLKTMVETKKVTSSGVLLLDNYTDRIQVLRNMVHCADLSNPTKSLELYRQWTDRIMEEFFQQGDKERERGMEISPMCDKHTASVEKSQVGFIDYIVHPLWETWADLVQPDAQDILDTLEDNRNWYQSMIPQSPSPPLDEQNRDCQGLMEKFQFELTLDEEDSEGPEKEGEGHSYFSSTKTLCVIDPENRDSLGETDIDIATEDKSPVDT

Test [9] deals with Cytochrome P450 2C19 (Homo sapiens) (UniProt P33261). As to the kind of experiment: qHTS Assay for Inhibitors and Substrates of Cytochrome P450 2C19 (AID 899; active = well fitted curve in the direction sought with a large enough effect; an effect the other way counts as inactive or inconclusive; note: potency is the fitted concentration of half-maximal effect; nearly all actives have a fitted effect of over 60% in size). Conditions: recombinant CYP2C19, luciferin-H EGE luminescence; series mostly up to 11.4 µM. The method in brief:
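5 nM human CYP2C19 with 10uM Luciferin-H EGE (at KM) in 50mM KPO4, compound preincubated 10 min at 37C, then NADPH regeneration for 60 min at 37C. Luciferin read by luminescence after detection reagent; normalized to 57uM ketoconazole as full inhibition.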
(qHTS replaces the single test concentration by a dilution series.)

For test [10], the target named is Cytochrome P450 2C9 (Homo sapiens) (UniProt P11712). As to the kind of experiment: qHTS Assay for Inhibitors and Substrates of Cytochrome P450 2C9 (AID 883; active = well fitted curve in the direction sought with a large enough effect; an effect the other way counts as inactive or inconclusive; note: potency is the fitted concentration of half-maximal effect; nearly all actives have a fitted effect of over 60% in size). Conditions: recombinant CYP2C9, luciferin-H luminescence, 60 min; series mostly up to 11.4 µM. The method in brief:
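Human CYP2C9 (10nM) with Luciferin-H at 100uM (its KM) in 25mM KPO4; compound preincubated 10 min at 37C, then NADPH regeneration for 60 min at 37C. Luciferin read by luminescence after detection reagent; normalized to 57uM sulphaphenazole as full inhibition.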

Test [11] deals with Cytochrome P450 3A4 (Homo sapiens) (UniProt P08684). As to the kind of experiment: qHTS Assay for Activators of Cytochrome P450 3A4 (AID 885; active = well fitted curve in the direction sought with a large enough effect; an effect the other way counts as inactive or inconclusive; note: nearly all actives have a fitted effect of over 65% in size). Conditions: recombinant CYP3A4, Luciferin-PPXE luminescence, 60 min; series mostly up to 11.4 µM. The method in brief: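 Steps: enzyme/substrate mix dispensed; compound added, 10 min RT; NADPH regeneration solution added, 60 min RT; luciferin detection buffer stops reaction; 20 min later luminescence measured.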
Sequence of Cytochrome P450 3A4 (Homo sapiens) (P08684 whole entry, looked up): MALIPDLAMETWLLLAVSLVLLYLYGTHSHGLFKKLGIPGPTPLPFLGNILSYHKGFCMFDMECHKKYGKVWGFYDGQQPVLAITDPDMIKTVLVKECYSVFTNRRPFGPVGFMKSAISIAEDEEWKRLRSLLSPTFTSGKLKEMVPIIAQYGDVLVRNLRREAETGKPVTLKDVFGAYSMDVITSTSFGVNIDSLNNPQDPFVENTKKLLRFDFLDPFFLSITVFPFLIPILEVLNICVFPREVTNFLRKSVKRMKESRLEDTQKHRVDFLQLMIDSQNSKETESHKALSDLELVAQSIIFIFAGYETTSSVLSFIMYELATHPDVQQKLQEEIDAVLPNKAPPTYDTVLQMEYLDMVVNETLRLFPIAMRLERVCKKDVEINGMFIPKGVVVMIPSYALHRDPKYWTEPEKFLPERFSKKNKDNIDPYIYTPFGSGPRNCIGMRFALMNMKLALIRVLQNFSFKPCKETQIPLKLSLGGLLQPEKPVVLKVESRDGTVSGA

Test [12] is described as follows: qHTS Assay for Identification of Small Molecule Agonists for Hypoxia Response Element Signaling Pathway (AID 914; active = well fitted activation curve with a large enough effect in the signal ratio, with a control signal flat, not every such curve was filed as active; the % refers to the signal ratio; note: % of control where 0% means no effect). The settings on record: ME-180 (cervical carcinoma) HRE-bla reporter, beta-lactamase ratio, CoCl2, 17 h; activation: active compounds read high. A digest of the protocol: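 HRE-bla ME-180 assay for agonist-like enhancement of an EC50 CoCl2 stimulus: 17 h at 37 degrees Celsius, CCF4 for 2.5 h, ratiometric 460/530 nm signal converted to %Activity and fitted to AC50.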

In test [13] the target is Luciferin 4-monooxygenase (Photinus pyralis) (UniProt P08659). As to the kind of experiment: Biochemical firefly luciferase enzyme assay for NPC (AID 624030; active = well fitted curve in the direction sought with a large enough effect; an effect the other way counts as inactive or inconclusive;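 note: purified P. pyralis luciferase at 10 nM with luciferin and ATP substrate; 0% = DMSO and -100% = full luciferase inhibition by PTC124 control; nearly all actives have a fitted effect of over 70% in size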). The settings on record: purified P. pyralis luciferase, luminescence, 5 min; series mostly up to 58.6 µM. The method in brief:
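Purified P. pyralis luciferase at 10 nM in 50 mM Tris Acetate (final), luminescence read within 5 minutes of enzyme addition to compounds. Activity normalised to PTC124 versus DMSO; concentration-response curves classed by r2, magnitude and activity.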

Test [14] in a line: S16 Schwann cell PMP22 intronic element beta-lactamase assay (AID 624044; calls by dose curve;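 note: 0% = DMSO and -100% = potassium clavulanate positive control; nearly all actives have a fitted effect of over 15% in size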). Conditions: S16 rat Schwann cells, PMP22 element beta-lactamase FRET, 24 h; series mostly up to 38.3 µM. The method in brief:
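Rat S16 Schwann cells with beta-Lac driven by a PMP22 intronic element, compound-treated 24 h at 37 °C. LiveBLAzer FRET B/G read: 460 nm normalized to potassium clavulanate vs DMSO; 535 nm FRET as viability; concentration-effect curves classified.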

A short description of test [15]: qHTS profiling for inhibitors of Plasmodium falciparum proliferation (AID 504749; active = well fitted curve in the direction sought with a large enough effect; an effect the other way counts as inactive or inconclusive;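 note: 0% = DMSO vehicle and full inhibition = artemisinin control; nearly all actives have a fitted effect of over 60% in size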). Conditions: P. falciparum in erythrocytes, SYBR Green DNA, 72 h, at 28.7 µM (top of the series). A digest of the protocol:
(§1)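 Readout was DNA-dye fluorescence from lysed cultures, ex 485/em 535 nm. Parasitized red cells had grown 72 h with compound; data scaled between 0.29 uM artemisinin and DMSO wells and corrected using vehicle-only plates.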

Test [16] has as its system 3D7. The description is as above. The settings on record: P. falciparum in erythrocytes, SYBR Green DNA, 72 h; series mostly up to 28.7 µM. The method in brief: as §1
Test [17] has as its system AS120. The description is as above. Conditions: P. falciparum in erythrocytes, SYBR Green DNA, 72 h; series mostly up to 28.7 µM. The method in brief: as §1
For test [18], the target named is Cytochrome P450 3A4 (Homo sapiens) (UniProt P08684). The experiment in a line: qHTS Assay for Inhibitors and Substrates of Cytochrome P450 3A4 (AID 884; active = well fitted curve in the direction sought with a large enough effect; an effect the other way counts as inactive or inconclusive; note: potency is the fitted concentration of half-maximal effect; nearly all actives have a fitted effect of over 50% in size). Conditions: recombinant CYP3A4, Luciferin-PPXE luminescence; series mostly up to 57.1 µM. A digest of the protocol:
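20 nM human CYP3A4 with 25 uM Luciferin-PPXE (at KM) in 200 mM KPO4, preincubated 10 min with compound; NADPH regeneration started a 60 min RT reaction. Luciferin detected by luminescence, normalized to 57 uM ketoconazole as full inhibition.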

Values without a mark were called inactive. Results filed as inconclusive are left out. Active and inactive are the calls of the source. Unless noted, calls come from the whole dose curve; as a rule, active = well fitted curve in either direction with a large enough effect (not every such curve was filed as active); inconclusive = small, poorly fitted or top-dose-only effect, or another doubt; inactive = flat fitted curve, though single readings scatter.

Sequence of Glucocorticoid receptor (Homo sapiens) (P04150 whole entry, looked up, the tested form may be a part): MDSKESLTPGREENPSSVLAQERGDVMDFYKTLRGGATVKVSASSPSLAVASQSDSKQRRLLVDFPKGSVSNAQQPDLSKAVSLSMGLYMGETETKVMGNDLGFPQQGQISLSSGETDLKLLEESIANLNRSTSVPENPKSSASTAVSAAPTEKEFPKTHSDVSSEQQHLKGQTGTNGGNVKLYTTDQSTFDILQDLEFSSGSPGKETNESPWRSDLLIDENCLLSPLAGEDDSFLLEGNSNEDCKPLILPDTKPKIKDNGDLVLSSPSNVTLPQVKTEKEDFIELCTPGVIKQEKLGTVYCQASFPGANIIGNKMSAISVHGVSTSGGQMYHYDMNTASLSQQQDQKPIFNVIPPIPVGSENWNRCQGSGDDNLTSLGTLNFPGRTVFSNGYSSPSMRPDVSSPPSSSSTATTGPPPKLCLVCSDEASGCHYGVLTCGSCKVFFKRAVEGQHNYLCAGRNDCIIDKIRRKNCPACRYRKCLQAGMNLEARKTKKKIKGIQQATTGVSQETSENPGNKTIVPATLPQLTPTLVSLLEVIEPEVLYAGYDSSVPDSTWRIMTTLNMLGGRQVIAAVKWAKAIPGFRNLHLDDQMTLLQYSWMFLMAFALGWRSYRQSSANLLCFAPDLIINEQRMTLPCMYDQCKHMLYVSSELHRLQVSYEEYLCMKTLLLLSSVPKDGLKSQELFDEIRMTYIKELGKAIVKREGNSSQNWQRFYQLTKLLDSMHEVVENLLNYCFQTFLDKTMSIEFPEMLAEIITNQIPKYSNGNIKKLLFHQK
Sequence of Cytochrome P450 1A2 (Homo sapiens) (P05177 whole entry, looked up): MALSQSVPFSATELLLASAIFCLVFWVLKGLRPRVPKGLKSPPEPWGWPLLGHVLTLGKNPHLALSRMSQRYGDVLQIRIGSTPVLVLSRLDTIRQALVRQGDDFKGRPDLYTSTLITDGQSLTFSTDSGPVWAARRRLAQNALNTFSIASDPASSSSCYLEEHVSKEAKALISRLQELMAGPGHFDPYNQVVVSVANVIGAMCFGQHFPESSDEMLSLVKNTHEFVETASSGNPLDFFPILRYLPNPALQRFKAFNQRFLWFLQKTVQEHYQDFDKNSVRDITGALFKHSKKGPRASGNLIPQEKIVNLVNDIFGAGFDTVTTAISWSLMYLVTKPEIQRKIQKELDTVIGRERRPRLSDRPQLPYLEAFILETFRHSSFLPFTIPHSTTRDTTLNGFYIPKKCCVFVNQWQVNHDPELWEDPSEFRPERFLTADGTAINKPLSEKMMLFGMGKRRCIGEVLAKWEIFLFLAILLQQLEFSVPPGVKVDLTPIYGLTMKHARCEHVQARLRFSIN
Sequence of Lysosomal acid glucosylceramidase (Homo sapiens) (P04062 whole entry, looked up): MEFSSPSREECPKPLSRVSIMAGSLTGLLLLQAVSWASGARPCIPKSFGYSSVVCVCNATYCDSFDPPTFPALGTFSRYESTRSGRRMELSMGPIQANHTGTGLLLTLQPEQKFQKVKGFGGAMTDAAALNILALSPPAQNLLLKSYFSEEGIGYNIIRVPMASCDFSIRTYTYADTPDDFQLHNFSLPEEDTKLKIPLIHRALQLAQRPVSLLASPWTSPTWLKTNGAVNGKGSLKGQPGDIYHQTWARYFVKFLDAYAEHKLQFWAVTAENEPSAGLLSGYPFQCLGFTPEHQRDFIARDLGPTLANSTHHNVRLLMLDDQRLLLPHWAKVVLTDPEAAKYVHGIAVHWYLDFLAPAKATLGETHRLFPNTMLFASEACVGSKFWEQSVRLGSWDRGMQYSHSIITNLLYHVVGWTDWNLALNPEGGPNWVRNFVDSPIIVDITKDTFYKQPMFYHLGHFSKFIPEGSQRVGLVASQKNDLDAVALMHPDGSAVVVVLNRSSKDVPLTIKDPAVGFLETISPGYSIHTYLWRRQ
Sequence of Cytochrome P450 2C19 (Homo sapiens) (P33261 whole entry, looked up): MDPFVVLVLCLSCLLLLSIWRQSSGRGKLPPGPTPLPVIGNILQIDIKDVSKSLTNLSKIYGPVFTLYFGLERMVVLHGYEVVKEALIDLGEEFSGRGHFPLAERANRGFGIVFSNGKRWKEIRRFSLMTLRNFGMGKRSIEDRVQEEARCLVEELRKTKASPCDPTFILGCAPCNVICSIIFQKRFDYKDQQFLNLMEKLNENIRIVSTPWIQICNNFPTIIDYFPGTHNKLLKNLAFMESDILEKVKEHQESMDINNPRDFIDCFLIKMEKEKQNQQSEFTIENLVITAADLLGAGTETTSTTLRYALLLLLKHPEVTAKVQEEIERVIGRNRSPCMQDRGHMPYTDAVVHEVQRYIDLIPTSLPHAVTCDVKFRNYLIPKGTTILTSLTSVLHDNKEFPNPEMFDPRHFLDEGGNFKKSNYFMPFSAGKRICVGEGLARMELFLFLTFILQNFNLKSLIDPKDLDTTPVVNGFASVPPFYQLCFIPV
Sequence of Luciferin 4-monooxygenase (Photinus pyralis) (P08659 whole entry, looked up): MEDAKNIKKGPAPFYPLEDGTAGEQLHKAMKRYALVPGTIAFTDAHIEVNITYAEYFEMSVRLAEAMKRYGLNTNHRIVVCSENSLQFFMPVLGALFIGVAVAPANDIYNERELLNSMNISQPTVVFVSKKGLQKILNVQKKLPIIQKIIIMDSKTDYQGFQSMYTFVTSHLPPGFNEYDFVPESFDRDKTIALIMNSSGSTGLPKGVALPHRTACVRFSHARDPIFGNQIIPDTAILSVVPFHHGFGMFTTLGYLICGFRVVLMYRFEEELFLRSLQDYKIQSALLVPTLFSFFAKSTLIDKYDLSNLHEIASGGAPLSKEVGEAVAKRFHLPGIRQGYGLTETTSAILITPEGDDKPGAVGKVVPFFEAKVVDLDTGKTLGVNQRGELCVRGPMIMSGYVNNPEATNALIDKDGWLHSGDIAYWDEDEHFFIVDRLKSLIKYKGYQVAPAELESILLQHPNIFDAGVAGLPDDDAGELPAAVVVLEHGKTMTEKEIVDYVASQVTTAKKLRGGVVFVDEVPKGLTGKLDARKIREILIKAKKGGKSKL
Sequence of Cytochrome P450 2C9 (Homo sapiens) (P11712 whole entry, looked up): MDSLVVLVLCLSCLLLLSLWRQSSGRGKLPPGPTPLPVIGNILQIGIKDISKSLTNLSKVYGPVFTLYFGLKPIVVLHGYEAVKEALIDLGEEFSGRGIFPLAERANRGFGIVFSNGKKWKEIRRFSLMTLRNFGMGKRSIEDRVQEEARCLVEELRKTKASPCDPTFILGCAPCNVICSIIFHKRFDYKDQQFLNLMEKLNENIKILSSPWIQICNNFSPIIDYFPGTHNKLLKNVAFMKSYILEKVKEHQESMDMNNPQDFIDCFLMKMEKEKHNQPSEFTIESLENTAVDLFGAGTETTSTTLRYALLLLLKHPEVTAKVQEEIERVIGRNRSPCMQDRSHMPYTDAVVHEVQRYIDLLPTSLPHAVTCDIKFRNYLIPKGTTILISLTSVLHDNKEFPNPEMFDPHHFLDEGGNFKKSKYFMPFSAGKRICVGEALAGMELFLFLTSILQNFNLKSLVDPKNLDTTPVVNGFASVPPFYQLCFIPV

Consider `NC(N)=NC(N)=Nc1ccc(S(N)(=O)=O)cc1`, for which the values for the Potency in test [1], in test [5] and in [6] were over 11.4 µM, over 46 µM and over 9.22 µM, respectively. The results for the activity change, negative = inhibition in test [2] and in test [4] were 3.63% and 3.86%, respectively. Further, the Potency entry in test [3], in [7] and in test [8] was “inactive” in each case.

On to `c1ccc(NCCSc2nc3ccccc3s2)cc1`, for which the Potency in [1] was over 11.4 µM; in test [3] it was 0.501 µM (active); in test [5], over 46 µM; in test [6] it was over 9.22 µM; in test [9] it was 0.398 µM (active). The activity change, negative = inhibition in test [2] is 2.9%; in test [4] it was -14.1%. The Potency result in [7] and in [8] was “inactive” throughout.

`ON(CCc1ccncc1)Cc1ccccc1`: the Potency in test [1] is over 11.4 µM; in test [3] it was 1 µM (active); in [5], over 46 µM; in [6], over 9.22 µM; in test [10], 3.98 µM (active); in test [9], 0.316 µM (active). Further, the values for the activity change, negative = inhibition in test [2] and in [4] were -5.59% and 9.66%, respectively. For the same compound, the Potency entry in test [7], in test [8] and in test [11] was “inactive” each time.

For the compound `CC1(C)[C@@H]2CC[C@]1(C)[C@@H](OC(=O)CSC#N)C2`, the Potency in [1] is over 11.4 µM. Further, the activity change, negative = inhibition in test [2] was -4%; in test [3], -18.3% [at 2.29 µM]; in test [4], 18.3%. For the same compound, the Potency entry in [7], in test [8], in test [16] and in test [17] was “inactive” each time. Moreover, the activation in test [12] is -0.299%. The call in [13] and in test [14] was inactive. Also, the activity, negative = inhibition in test [15] (parasite line A) is -6.1%; in [15] (parasite line B), -5.42%.

Regarding `Cc1ccc(C)c(C(=N)c2ccccc2Cc2ccccc2)c1`, the Potency is over 11.4 µM in test [1], over 46 µM in test [5], over 9.22 µM in test [6] and 3.98 µM (active) in test [18]. In addition, the figures for the activity change, negative = inhibition in test [2], in test [3] and in test [4] were 1.26%, -6.8% [at 2.29 µM] and -12.9%, respectively. For the same compound, the Potency result in [7], in test [8] and in test [11] was “inactive” throughout.

Regarding `Cc1nc2cnc(N3CCNCC3)nc2n(-c2ccccc2)c1=O`, the Potency in [1] is over 11.4 µM; in [3], 10 µM (active); in test [5], over 9.22 µM; in [6], over 46 µM. Also, the activity change, negative = inhibition in test [2] is -4.43%; in test [4] it was 1.83%. Further, the Potency result in test [7], in test [8] and in [11] was “inactive” in each case.
